Inconclusive results are not listed. Where a call stands in place of a potency, no number is given. Calls of active or inactive are those of the source. Calls come from the whole dose curve; as a rule, active = well fitted inhibition curve with a large enough effect; inconclusive = small, poorly fitted or top-dose-only effect; inactive = no such curve, though single readings can be large or run the other way.

Sequence of N-terminal Xaa-Pro-Lys N-methyltransferase 1 (Homo sapiens) (Q9BV86 whole entry, looked up): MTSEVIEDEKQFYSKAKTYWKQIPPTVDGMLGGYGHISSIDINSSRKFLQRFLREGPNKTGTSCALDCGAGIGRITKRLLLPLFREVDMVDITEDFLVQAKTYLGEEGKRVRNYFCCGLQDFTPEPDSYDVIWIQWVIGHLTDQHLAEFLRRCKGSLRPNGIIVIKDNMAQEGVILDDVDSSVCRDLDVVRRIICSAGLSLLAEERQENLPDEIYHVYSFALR

In the experiment the target is N-terminal Xaa-Pro-Lys N-methyltransferase 1 (Homo sapiens) (UniProt Q9BV86). Nature of the experiment: qHTS Assay for Inhibitors of N-terminal methyltransferase 1 (NTMT1): MTaseGlo Assay Confirmatory Screen, Round 1. The conditions noted are these: Recombinant NTMT1, MTase-Glo SAH luminescence; series mostly up to 57.1 µM. Put shortly:
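Luminescence from MTase-Glo conversion of SAH to ATP measured activity after a 30 min RT reaction with 1 µM SPKRIA substrate, 100 µM SAM and 125 nM enzyme. Normalization used no-enzyme and DMSO controls, followed by Hill fitting.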
(In general: qHTS replaces the single test concentration by a dilution series.)
Take `Nc1ncnc2c1ncn2[C@@H]1O[C@H](C(=O)NC2CC2)[C@@H](O)[C@H]1O`: the Potency result was “inactive”. Take `Nc1ncnc2c1nc(Br)n2C1OC(CO)C(O)C1O` (stereo not drawn): the Potency entry is “inactive”. The entry for `COc1cc2nc(N3CCCCC3)nc(NC3CCN(C)CC3)c2cc1OC` is “inactive”; for `Nc1ncnc2c1ncn2[C@@H]1O[C@H](COP(=O)(O)O)[C@@H](O)[C@@H]1O` it is “inactive”. The entry for `OC[C@H]1O[C@H](n2cnc3c(NC4CCCC4)nc(Cl)nc32)[C@@H](O)[C@@H]1O` is “inactive”; for `CC(C)(COP(=O)(O)OP(=O)(O)OC[C@H]1O[C@@H](n2cnc3c(N)ncnc32)[C@H](O)[C@@H]1OP(=O)(O)O)[C@H](O)C(=O)NCCC(=O)NCCS` it is “inactive”; for `CNC(=O)c1cnn(-c2nc(N)c3ncn([C@@H]4O[C@H](CO)[C@@H](O)[C@H]4O)c3n2)c1` it is “inactive”. The entry for `COc1cc2c(NC3CCN(C)CC3)nc(N3CCCN(C)CC3)nc2cc1OCCOCCN1CCCC1` is “inactive”.

The record behind these values is PubChem BioAssay AID1347145 (National Center for Advancing Translational Sciences (NCATS), 2019).
